Laboratory results reported in ChEMBL document CHEMBL3988442, “University of Dundee, Small-Polar-MMV Screening Library” (2021).
The whole screen tested about 48,000 compounds, of which about 13,000 (27%) showed an effect of 50% or more. The list shows a part of the results.

These compounds were tested on Wolbachia pipientis (assay: Anti-Wolbachia Cell-Based Screen). Conditions: 5 µM.
Assay type: functional
Parameters: scale not given: in the data most compounds retested in dose-response had high values

SMILES	Percent Effect [%]
CC(C)c1ncncc1C(=O)N1CCN(Cc2ccsc2)CC1	100.4
CC(C)=CCN1CCc2onc(-c3ccc(F)c(F)c3)c2C1	-6.636
Cn1ccnc1Sc1ncc(C(=O)N2CCCCC2)cc1Cl	1.099
Cc1ccc(N2C[C@@H]3CN(C(=O)NC4CCCC4)C[C@]3(C(=O)O)C2)nn1	-11.61
Cn1ccc(CN2CCC(NC(=O)Cc3ccccc3)CC2)cc1=O	-4.576
O=C(c1cccc(O)c1)N1CCN(Cc2nnc(C3CCC3)o2)CC1	6.828
O=C(c1ccccn1)N1CCc2c(nc(-c3ccncc3)[nH]c2=O)C1	-0.04653
O=C(c1ccc(-n2cccn2)nc1)N1CCC(c2ccc(O)cc2)CC1	-5.1
C[C@@H]1CN(CCCOc2ccc(F)cc2)CC[C@@]1(O)C1CCOCC1	97.34
O=C(CCc1ccccc1Br)N1CC(S(=O)(=O)C2CCCCC2)C1	3.843
COc1ccc(CC(=O)N2CC[C@H](CO)[C@H](O)C2)c(OC)c1	2.348
Cc1cc(C)n(CC2CCCN2CC(=O)N(C)Cc2cnn(C)c2)n1 (stereo unspecified)	3.257
CN(Cc1coc(-c2ccccc2)n1)CC1CCCN1c1cccnn1 (stereo unspecified)	26.49
COc1ccc(CN2CCC(CO)(Cc3ccc(Cl)cc3)CC2)c(O)c1	-0.5928
O=C(Nc1ncc[nH]1)c1cc(-c2cccnc2)n[nH]1	118.3
O=C1NC(c2ccccc2)=N[C@@]12CC[C@@H]1CN(CC3CCOCC3)C[C@@H]12	10.45
CN(C)Cc1nc(C(C)(C)NC(=O)c2cccc3ccccc23)no1	-8.122
CCn1cnnc1CNC(=O)N1CCN(Cc2ccsc2)CC1	120.4
Cc1nnc(N2C[C@@H]3CCCO[C@@H]3[C@H](N3CCCC3=O)C2)s1.O=C(O)C(F)(F)F	-2.907
CCS(=O)(=O)N1CC[C@H]2O[C@@H](c3nnc(C)o3)CC[C@H]21	-3.387
Cc1cc(C(=O)N2CCc3c(CN(C)C(C)C)n[nH]c3C2)[nH]n1	101.7
C[C@@H]1CN(C(=O)c2nc3sccn3c2-c2ncc[nH]2)C[C@H](C)O1	88.09
Cc1cnn(C2CCCN(C(=O)c3ccc(Cn4ccnc4)cc3)C2)c1 (stereo unspecified)	106.9
COC(=O)c1ccc(N2CCN(C(=O)c3ccc(=O)n(C)c3)CC2)cc1	-4.416
Cc1cnc(N2CC[C@@H]3CN(Cc4ccncc4)CCO[C@@H]3C2)nc1.O=C(O)C(F)(F)F.O=C(O)C(F)(F)F	-11.53
Cc1ccnc(C2CN(Cc3ccc(-c4ccccc4C(=O)O)o3)C2)n1	103.2

SMILES	Percent Effect [%]
CCC1CN(C(=O)c2ccc(=O)[nH]c2)CCC(=O)N1Cc1ccccc1 (stereo unspecified)	-17.04
Cc1cc(NC(=O)C(C)NCCn2cccn2)no1 (stereo unspecified)	7.799
Cc1nnc(N2CCC(CS(N)(=O)=O)CC2)c(C#N)c1C	-8.566
CC(C)N1CCc2c(c(COc3cccnc3)nn2CC2CC2)C1.O=C(O)C(F)(F)F.O=C(O)C(F)(F)F.O=C(O)C(F)(F)F	-5.827
CCN(C(=O)CN1CCCC1c1ccc(F)cc1)c1ccccc1C (stereo unspecified)	-2.599
COCCNc1nc2c(c(NCc3ccncc3)n1)CCNCC2	24.23
Cc1ccc2nc(CN(Cc3ccc(C#N)cc3)C(C)C)cc(=O)n2c1	-2.733
CC1CCN(C)c2ccccc2N1C(=O)c1ccnc(-n2cncn2)c1 (stereo unspecified)	-2.842
O=C([C@H]1CCCO1)N1CCc2ncnc(C3CC3)c2CC1	109.2
COc1ccc2ccccc2c1CNCC1CCS(=O)(=O)C1.Cl (stereo unspecified)	9.511
O=C(c1cc(C2CC2)[nH]n1)N1CCN(Cc2ccc3c(c2)OCO3)CC1	118.4
CCc1nc(C(=O)N2CCCC2)nn1-c1ccccc1Cl	13.32
Cc1cn2c(=O)c(-c3ccnc(N4CCC[C@@H]4CO)n3)cnc2s1	87.72
COCc1cc(O)nc(C2CCCN(Cc3ccc(OC)cc3)C2)n1 (stereo unspecified)	126.6
Cl.NCC1CCC(c2c(C(=O)NCCO)sc3ccccc23)CC1 (stereo unspecified)	105.7
Fc1ccc(F)c(CN2CCC(c3n[nH]c4ncccc34)CC2)c1.O=C(O)CC(O)(CC(=O)O)C(=O)O	96.71
C1CN(c2nc(C3CC3)ns2)CCO1	-22.29
CCOC(=O)NC(CNC(=O)c1cn(C)cn1)CC(C)C (stereo unspecified)	-4.121
CCc1nccn1C1CCCN(C(=O)c2ccc(OC)c(OC)c2)C1 (stereo unspecified)	97.86
O=C1C[C@H]2CC[C@@H](CN1)N2C(=O)CCCc1ccc(Cl)cc1	109.6
COCc1noc(C2(c3ccc(F)cc3)CC2)n1	1.348
CN(C)c1ncccc1CNC(=O)N1CCN(C)c2ccccc2C1	-11.25
COc1ccc([C@@H]2CN(C(=O)Cc3cccs3)C[C@H]2NC(C)=O)cc1	1.079
CNC(=O)C1CCN(c2nc3nc[nH]c(=O)c3s2)CC1	82.12
OC(CN1CCC(c2ccn[nH]2)CC1)c1cccc(C(F)(F)F)c1 (stereo unspecified)	117.8
CN(C)C(=O)c1cn[nH]c1C1CCCN1Cc1c[nH]cn1 (stereo unspecified)	119.4

SMILES	Percent Effect [%]
CCc1noc(CN(C)C(=O)C(C)(C)Oc2cccc(Cl)c2)n1	11.07
Cn1cc(C(=O)Nc2ccc3c(c2)CN(C(=O)c2ccco2)CC3)nn1	12.57
O=C(NC1CCC1)C1CCC2(CN(C(=O)c3ccco3)C2)O1 (stereo unspecified)	-15.31
CC(C)c1nc(C(=O)N(C)c2ccc(Br)cn2)cs1	-16
Cc1nc(-c2ccoc2)n(CC(=O)NCC(C)C)c1C	121.2
O=C(c1ccsc1)N1CCc2c(COCc3ccncc3)cncc2C1	6.158
CCN1CCOCC2(CCCN(C(=O)c3cccc(O)c3)C2)C1 (stereo unspecified)	105.1
Cc1nc(N2CCCC2)nc2c1CN(C(C)C)CC2.O=C(O)C(F)(F)F	-22.93
Cc1cc2n(n1)CC(CNCc1ccnc(-n3ccnc3C)c1)CN2 (stereo unspecified)	-4.434
Cc1cc2nc(CO[C@H]3CN(C4CCC4)C[C@H]3F)[nH]c2cc1C	-5.771
CC(=O)N1CCCC(C(=O)NCCc2nc(Cc3ccccc3)no2)C1 (stereo unspecified)	-1.107
O=C(CCNCc1cc(O)c2cc(F)ccc2n1)N1CCCC1	24.8
COc1ccc(OC)c(C(O)CN2CC(n3cccn3)C2)c1 (stereo unspecified)	-4.387
NC(=O)CN1CCCC(C(=O)N2CCC(O)(c3ccccc3)CC2)C1 (stereo unspecified)	-6.911
OCC1CCCN1c1cc(NCc2ccsc2)ncn1 (stereo unspecified)	106
CCCc1c(C(=O)N2CCN(c3nccc(OC)n3)CC2)cnn1C	3.097
Cc1n[nH]c(C2CN(C(=O)c3ccc4c(c3)COC4)CCO2)n1 (stereo unspecified)	-48.4
CC(=O)N1CCS(=O)(=O)[C@@H]2CCN(S(=O)(=O)CC(C)C)CC[C@@H]21	8.105
CCN(C(c1cccnc1)c1ccc2c(c1)CCO2)S(C)(=O)=O (stereo unspecified)	5.843
CC(C)=CCn1ncc(N2CCOCC2)cc1=O	1.937
COCCOCCNC(=O)c1ccc(N2CCC(C)=N2)cc1	-11.91
Cn1ccc(-c2cc(C(=O)N3CCCCC3)c3ccccn23)n1	111.2
CC1CCN(C(=O)C2CCN(S(C)(=O)=O)CC2)c2ccccc21 (stereo unspecified)	3.869
Cc1cccc(CN2C(=O)CO[C@@H]3CN(CCO)C[C@H]32)c1.O=C(O)C(F)(F)F	23.75
CCOCCC(=O)NCc1ccnc(NC2CC2)c1	-81.15
O=C(C1CCCO1)N1CCC(c2nc(-c3ccccc3)n[nH]2)CC1 (stereo unspecified)	-16.11

SMILES	Percent Effect [%]
Cl.OC[C@H]1CC[C@]2(CC1)CN(Cc1ccsc1)Cc1ccccc1O2	114.5
COC(=O)N1CCCC(NC(=O)NCc2nc(C)cs2)C1 (stereo unspecified)	-5.295
CNS(=O)(=O)c1cccc(C(C)NCc2ccccc2)c1 (stereo unspecified)	-4.826
O=C(CCn1cncn1)N1CCC2(CC1)[C@H](O)C[C@@H]2OCCO	-12.21
Cc1ncsc1CN1C[C@@H](O)[C@](O)(CNC(=O)c2ccccn2)C1	100.8
Cc1nc(CCNC(=O)C2CC(=O)N(C(C)C)C2)sc1C (stereo unspecified)	-29.36
COCc1cnc2n1CCN(Cc1cccnc1)C2C.O=C(O)C(F)(F)F.O=C(O)C(F)(F)F (stereo unspecified)	-12.59
O=C(c1cc2ccccc2o1)N1CCN(Cn2cc(Cl)cn2)CC1	-7.476
N#Cc1cccnc1N1CCCN(CC(=O)N2CCNC(=O)C2)CC1	-3.438
O=C(CN1CCc2cncnc2C1)NC(c1ccccc1)C1CC1 (stereo unspecified)	5.851
COc1ccc(-n2ccc(CNCc3cccc(OC)c3)n2)cc1	-0.2636
CC/C=C(/C)C(=O)N1CSCC1C(=O)N(C)CCc1ccncc1 (stereo unspecified)	-7.241
CN(C)CCCn1ccnc1C1CCCN(c2cc(N)ncn2)C1 (stereo unspecified)	-5.782
CCS(=O)(=O)N(C)C1CCN(c2cccc(F)c2C(C)=O)CC1	1.671
O[C@@H]1C[C@@H](c2nc(-c3ccc(F)cc3)no2)N(C2CCOCC2)C1	-13.07
CCOc1ncnc2c1CCN(C(=O)NCc1cccnc1)CC2.O=C(O)C(F)(F)F	0.188
COc1c(C)cnc(CN(C)C(=O)c2ccc(C3CCCO3)s2)c1C (stereo unspecified)	-4.342
Cn1ccnc1COc1ccc(CSc2nnnn2C)cc1	6.685
Cc1nc(C2CCCN(C(=O)c3ccc(OCC4CC4)nc3)C2)no1 (stereo unspecified)	97.67
CCn1ccc2ccc(CN3CCCC3c3nc(C(C)C)no3)cc21 (stereo unspecified)	-10.44
O=C(CN1CCNCC1)N1CC[C@@H](c2ccc3ccccc3c2)[C@H](O)C1	6.521
Cc1nnc2n1CCN(Cc1csc(-c3ccsc3)n1)C2	121.4
Cc1[nH]nc(CCC(=O)N2CCOC(CCc3ccccc3)C2)c1C (stereo unspecified)	-1.139
